Reference: PubChem BioAssay

Assays:
[1] = test system: Human papillomavirus type 1a protein E7 (residues 44-93); experiment: HPV1a E7 fragment binders on microarrays, primary screen, biochemical, small-molecule microarray, residues 44-93, 635 nm fluorescence (AID 1108); settings: small-molecule microarray binding, fluorescence 635 nm; higher = more signal;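 note: E7 fragment applied at 1 µg/mL in TBST for 1 h at 4 C; score combines spot fluorescence with its signal to noise ratio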
[2] = modulators of HCV replicon luciferase signal, primary screen, HCV replication inhibitor project, Huh7 cells, luciferase reporter (AID 1109); settings: 48 h, higher = more signal;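 note: huh7 hepatoma cells harbouring a luciferase neomycin HCV replicon reporter; luciferase luminescence as measure of HCV replicon replication; test concentration not given here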
[3] = molecular target: Left-right determination factor 2 (Homo sapiens) (UniProt O00292); experiment: LEFTY2 binders on small-molecule microarrays, primary screen, biochemical, small-molecule microarray, 635 nm fluorescence scan (AID 1110); settings: LEFTY2 binding, higher = more signal
Left-right determination factor 2 (Homo sapiens), sequence (O00292 whole entry, looked up): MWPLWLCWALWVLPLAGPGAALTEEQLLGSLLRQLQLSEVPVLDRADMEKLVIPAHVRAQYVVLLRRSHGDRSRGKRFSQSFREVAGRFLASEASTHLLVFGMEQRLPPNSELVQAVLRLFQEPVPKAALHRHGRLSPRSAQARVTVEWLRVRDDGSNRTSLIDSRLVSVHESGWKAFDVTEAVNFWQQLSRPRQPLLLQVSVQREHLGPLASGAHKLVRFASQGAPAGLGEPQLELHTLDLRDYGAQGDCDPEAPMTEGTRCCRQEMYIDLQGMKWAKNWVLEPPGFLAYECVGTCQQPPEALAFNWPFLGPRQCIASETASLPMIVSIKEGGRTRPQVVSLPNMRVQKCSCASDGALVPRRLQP

[4] = molecular target: Calmodulin-1 (Homo sapiens) (UniProt P0DP23); experiment: CALM1 binders on microarrays, EGTA buffer, profiling panel, biochemical, small-molecule microarray, Cy5-labelled CALM1 (AID 1111); settings: Cy5-CALM1 binding fluorescence, higher = more signal;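 note: labelled calmodulin applied in Tris saline Tween buffer holding calcium plus EGTA and DTT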
[5] = molecular target: Calmodulin-1 (Homo sapiens) (UniProt P0DP23); experiment: calcium-bound CALM1 binders on microarrays, profiling panel, artefact control for SMM control-protein annotation, biochemical, small-molecule microarray, Cy5-labelled CALM1, plus calcium (AID 1112); settings: Cy5-CALM1 binding fluorescence, higher = more signal;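 note: score merges spot fluorescence with signal to noise from triplicate slides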
[6] = small-molecule microarray binders of probe aWnt5a, primary screen, biochemical, biotinylated probe, 635/667 nm fluorescence (AID 1113); settings: higher = more signal;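 note: score merges 667 nm fluorescence intensity with signal-to-noise per printed feature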
[7] = small-molecule microarray binders of probe aShh, primary screen, biochemical, biotinylated probe, 635/667 nm fluorescence (AID 1114); settings: higher = more signal;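 note: probe is biotin-labelled aShh protein from a stem cell growth factor screen; measures binding of labelled protein to compounds printed on the slide; score merges feature fluorescence at 667 nm with signal-to-noise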
[8] = small-molecule microarray binders of probe aNog, primary screen, biochemical, biotinylated probe, 635/667 nm fluorescence (AID 1115); settings: higher = more signal;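 note: probe is biotinylated aNog protein used at 0.15 µg/mL for 1 h at 4 C; z-score combines 667 nm fluorescence of each spot with its signal to noise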
[9] = molecular target: Torsin-1A-interacting protein 1 (Homo sapiens) (UniProt Q5JTV8); experiment: LAP1 binders from COS7 cell lysate, primary screen, small-molecule microarray, 635/667 nm fluorescence (AID 1116); settings: COS7-hLAP1 lysate binding, 635 nm fluorescence, higher = more signal
Torsin-1A-interacting protein 1 (Homo sapiens), sequence (Q5JTV8 whole entry, looked up): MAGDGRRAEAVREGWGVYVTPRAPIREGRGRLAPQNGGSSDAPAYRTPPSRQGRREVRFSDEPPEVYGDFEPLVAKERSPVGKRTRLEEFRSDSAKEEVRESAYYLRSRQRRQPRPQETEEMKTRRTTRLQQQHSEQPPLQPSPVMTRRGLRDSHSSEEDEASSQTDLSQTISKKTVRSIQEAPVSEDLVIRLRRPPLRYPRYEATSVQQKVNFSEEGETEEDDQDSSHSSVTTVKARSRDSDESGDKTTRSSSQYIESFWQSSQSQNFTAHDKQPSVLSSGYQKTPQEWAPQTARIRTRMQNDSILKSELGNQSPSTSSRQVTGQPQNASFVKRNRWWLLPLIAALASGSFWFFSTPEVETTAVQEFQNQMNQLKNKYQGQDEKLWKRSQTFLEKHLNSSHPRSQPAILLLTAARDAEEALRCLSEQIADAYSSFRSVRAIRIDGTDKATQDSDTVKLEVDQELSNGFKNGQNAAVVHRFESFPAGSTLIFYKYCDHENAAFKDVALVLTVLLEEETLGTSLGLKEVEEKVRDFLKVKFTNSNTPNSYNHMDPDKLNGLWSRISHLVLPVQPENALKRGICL

[10] = molecular target: Alpha-bungarotoxin (Bungarus multicinctus) (UniProt P60615); experiment: alpha-bungarotoxin binders on microarray, profiling panel, artefact control for SMM control protein annotation, biochemical, small-molecule microarray, Alexa647 label, 635/667 nm fluorescence (AID 1117); settings: alpha-BTX-A647 binding fluorescence, higher = more signal
Alpha-bungarotoxin (Bungarus multicinctus), sequence (P60615 whole entry, looked up): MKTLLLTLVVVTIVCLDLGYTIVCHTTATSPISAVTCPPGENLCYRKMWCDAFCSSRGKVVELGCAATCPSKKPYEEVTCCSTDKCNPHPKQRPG

SMILES	composite z-score [1]	z-score [2]	composite z-score [3]	composite z-score [4]	composite z-score [5]	composite z-score [6]	composite z-score [7]	composite z-score [8]	composite z-score [9]	composite z-score [10]
COc1cc2c(cc1OC)CN(C(=O)[C@@H]1[C@H]3C(=O)O[C@H](c4ccccc4)[C@H](c4ccccc4)N3[C@H](c3ccc(O)cc3)[C@@]13C(=O)Nc1ccc(C#CC4(O)CCCCCC4)cc13)CC2	1.21	-1.1	1.39	0.965	-0.0394	-0.195	-0.0005	2.1	0.344	1.66
C=CCOC(=O)[C@@H]1[C@H]2C(=O)O[C@H](c3ccccc3)[C@H](c3ccccc3)N2[C@H](c2ccc(OCCOC(=O)[C@@H]3C[C@@H]4C(=O)N[C@@H](CCCC[N+](C)(C)C)C(=O)N4[C@@H]3c3cccc(OCCO)c3)cc2)[C@@]12C(=O)Nc1ccc(I)cc12	0.741	-2.48	0.692	1.02	0.0416	-0.0512	-0.0146	0.886	0.897	1.59
CC(C)c1ccc(NN2C(C(O)C(c3ccccc3)c3ccccc3)C=CC3C(=O)N(c4ccccc4)C(=O)C32)cc1 (stereo not given)	1.42	-0.276	0.219	1.27	-0.147	0.0279	0.171	1.46	0.954	1.74
C=CC[C@@]1(C(=O)NCc2ccccc2)N=C(c2ccc(OCCCO)cc2)O[C@@H]1c1ccccc1N=[N+]=[N-]	1.25	-0.874	-0.258	1.17	0.399	0.0839	0.171	1.74	1.44	1.82
Cc1ccc(C(C)CC(O)C2C=CC3C(=O)N(c4ccccc4)C(=O)C3N2Nc2ccc([N+](=O)[O-])cc2)o1 (stereo not given)	1.41	-0.212	0.135	1.17	-0.284	-0.0792	-0.229	0.437	0.866	1.3
C[N+](C)(C)CCCC[C@@H]1NC(=O)[C@@H]2C[C@H](C(=O)NCCCCCN)[C@H](c3cccc(OCCO)c3)N2C1=O	1.32	-0.0028	-0.202	1.7	1.12	-0.289	-0.256	0.422	0.987	0.932
CN1C(=O)C2C=CC(C(O)c3cccs3)N(Nc3ccccc3)C2C1=O (stereo not given)	0.548	-0.304	0.0032	0.041	-0.591	0.211	0.265	0.0924	0.558	0.336
NC(=O)[C@@H]1[C@H]2C(=O)O[C@H](c3ccccc3)[C@H](c3ccccc3)N2[C@H](c2ccc(O)cc2)[C@@]12C(=O)Nc1ccc(C#CC3(O)CCCCCC3)cc12	0.124	-0.293	-0.0941	-0.363	0.555	-0.202	0.0684	0.179	1.59	-0.115
CC(C)OC(=O)C=C1C[C@@H](c2ccccc2C(F)(F)F)O[C@@H](c2ccccc2C(F)(F)F)O1	0.706	-0.384	0.351	-0.21	-0.624	-0.13	-0.2	0.0234	-0.281	0.497
CC(=O)n1cc(C(O)C2C=CC3C(=O)N(C)C(=O)C3N2Nc2ccccc2)c2ccccc21 (stereo not given)	1.35	-0.581	0.532	0.202	-0.53	0.105	0.494	0.578	1.36	1.18
COCC(=C=CC[C@@H](O)c1ccccc1OCCO)C[C@@H](O)c1cc(Cl)cc(Cl)c1O	1.44	-2.21	0.635	0.362	-0.534	-0.126	-0.14	-0.0863	0.704	0.792
CC1CC/C=C\[C@H]2OC34C=CCN(c5ccc(Cl)cc5)C(=O)[C@H]3N(CCO)C(=O)[C@]4(C)C2C(=O)O1 (stereo not given in full)	-1.01	-1.35	-1.1	-0.795	-0.633	-0.124	-0.367	-0.342	-0.485	-0.445
O=C(NCc1ccccc1)[C@@]1(Cc2ccccc2)N=C(c2ccc(OCCCO)cc2)O[C@H]1c1ccccc1	1.11	-2.57	-0.699	2.36	1.09	0.055	-0.181	1.36	2.02	1.1
C=C(CCCC)C(=O)CC[C@@H](OC(=O)c1cccnc1)c1ccc(CO)o1	0.94	-1.39	0.654	0.916	-1.3	0.0003	-0.0035	-0.0333	0.387	0.781
COC(=O)[C@@]1(Cc2ccc(OC)cc2)[C@H]2c3cc(C(=O)N4CCCC4)n(Cc4ccccc4)c3C[C@H]2CN1C(=O)c1ccccc1	1.16	-1.76	0.117	2.3	0.817	1.29	2.49	2.87	0.0976	0.75
CN(C)C(=O)[C@]1(Cc2ccccc2N=[N+]=[N-])N=C(c2ccc(OCCCO)cc2)O[C@@H]1c1ccccc1	1.08	-1.85	0.104	0.516	0.0377	-0.329	-0.116	0.973	0.897	1.3
[N-]=[N+]=Nc1ccccc1[C@H]1OC(c2ccc(OCCCO)cc2)=N[C@@]1(Cc1ccccc1)C(=O)O	1.46	1.09	-0.271	0.577	-0.0461	0.0375	0.483	-0.0277	0.826	2.07

SMILES	composite z-score [1]	z-score [2]	composite z-score [3]	composite z-score [4]	composite z-score [5]	composite z-score [6]	composite z-score [7]	composite z-score [8]	composite z-score [9]	composite z-score [10]
COC(=O)[C@@]1(Cc2ccccc2)[C@H]2c3cc(C(=O)N4CCCC4)n(Cc4nc5ccccc5[nH]4)c3C[C@H]2CN1C(=O)c1ccccc1	1.43	-1.89	-0.0838	2.55	1.53	0.0003	-0.2	2.15	2.53	0.442
C#CCN(CC=C(C)C)[C@H](CO)c1ccccc1	0.309	-0.817	0.185	-0.171	-0.438	0.0771	-0.279	-0.176	0.455	0.136
COc1cc2c(cc1O)C=[N+](Cc1cccc(OC(F)(F)F)c1)CC2	-1.28	-0.556	-0.402	-0.579	-0.149	-0.158	-0.206	-0.294	0.15	0.0656
COC(=O)c1c(CC[C@@H](CO)NC(=O)N[C@H](Cn2cc(Cc3ccccc3)nn2)C(C)C)oc(C(C)=O)c1C(=O)OC	0.712	-0.0084	0.637	-0.279	-0.573	-0.18	0.288	-0.143	0.223	0.882
O=C1C2C=CC(C(O)c3ccc(F)cc3)N(Nc3ccccc3F)C2C(=O)N1c1ccccc1 (stereo not given)	1.18	0.912	-0.952	1.23	0.367	-0.001	-0.0441	1.34	0.694	0.394
C=C(/C(=C/C[C@@H](OC(C)=O)c1ccc(OCCO)cc1)c1cnc2ccccc2c1)C(C)C	1.32	-1.19	0.49	-0.196	-0.541	-0.091	0.111	0.0541	0.113	0.249
C[C@@]1([C@@H](NC(=O)c2ccccc2)c2ccc(-c3ccccc3)cc2)C[C@H]1C1CCCCC1	-0.752	0.602	-0.535	1.32	1.19	-0.006	-0.353	0.18	0.294	-0.272
CS(=O)(=O)CCOC(=O)C1=CC(CCCO)=CC(c2ccc(CN3CCCC3)cc2)N(Cc2cc3c(cc2Br)OCO3)C=C1C(=O)OCCS(C)(=O)=O (stereo not given)	0.981	-2.33	0.538	1.33	0.484	0.0765	0.171	1.27	2.44	1.62
O=C1C[C@]2(c3ccc([N+](=O)[O-])cc3)C(=O)N(CCN3CCOCC3)c3cc(CO)ccc3[C@H]2N1C1CCCCC1	-1.26	-0.809	-0.91	-0.146	0.0884	-0.363	-0.211	-0.405	-0.308	-0.251
COCCCNC(=O)[C@@]1(Cc2ccccc2N=[N+]=[N-])N=C(c2ccc(OCCCO)cc2)O[C@H]1c1ccccc1N=[N+]=[N-]	0.852	-2.86	0.431	1.72	0.686	0.168	-0.477	1.43	0.561	1.74
CN1C(=O)C2C=CC(C(O)c3ccc(-c4ccccc4)s3)N(N(c3ccccc3)c3ccccc3)C2C1=O (stereo not given)	0.761	0.339	-0.18	0.906	0.405	0.0324	-0.0813	1.44	0.397	1.37
COC(=O)[C@@]1(Cc2ccccc2)[C@H]2c3cc(C(=O)N(C)C)n(CCSCCO)c3C[C@H]2CN1C(=O)c1ccccc1	0.933	-1.34	-0.654	1.26	0.786	0.117	0.383	1.66	0.0664	0.317
C=C/C=C/[C@H]1C(=C)CN([C@@H](Cc2ccccc2)C(=O)OC)[C@@H]1[C@H](O)Cc1ccccc1	-0.784	-0.331	-1.09	-0.679	-1.1	-0.129	-0.138	-0.0624	-0.207	-0.217
C=C(CCCC)C(=O)CC[C@H](OC(C)=O)c1cccc(OCCO)c1	-0.252	-1.78	-0.433	-0.687	-0.918	-0.156	-0.0709	-0.036	1.31	-0.653
O=C(O)[C@@]1(CCS(=O)(=O)c2ccccc2)COC(c2ccc(OCCCO)cc2)=N1	0.182	-0.615	-0.691	-0.0602	0.24	-0.129	0.0062	-0.463	2.98	0.451
CN(C)CCCNC(=O)[C@@]1(c2ccc([N+](=O)[O-])cc2)CC(=O)N(C2CCCCC2)[C@@H]1c1ccc(CO)cc1I	1.41	-3.46	-0.104	-0.0828	-0.245	-0.0721	-0.147	-0.606	0.46	1.03
CN(C)C(=O)[C@@]1(Cc2ccccc2)N=C(c2ccc(OCCCO)cc2)O[C@H]1c1ccccc1N=[N+]=[N-]	1.42	-2.79	-0.0506	1.09	0.0779	0.178	-0.0146	-0.482	0.491	0.567
